Hits are enriched below; roughly 3.2% of the tested compounds scored in any of these assays.
bovine MsrA act – bovine MsrA enzyme activators, primary screen, biochemical, absorbance, HTS; hit rate 0.3% among 360,000; purified bovine MsrA, absorbance read-out; Methionine sulfoxide reductase A (Bos taurus); activation, % at 10.6 µM; in the data active = activation above about 7.5%
MsrA inh – bovine MsrA enzyme inhibitors, primary screen, biochemical, absorbance, HTS; Methionine sulfoxide reductase A (Bos taurus); purified bovine MsrA, absorbance read-out; inhibition, % at 15.5 µM; hit rate 0.75% among 360,000; in the data active = inhibition above about 4.5%
DAGLB inhibitor – DAGLB lipase inhibitors, primary screen, biochemical, fluorescence, HTS | hit rate 0.059% among 340,000 | HEK293T DAGLB membrane lysate, EnzChek fluorogenic substrate | Diacylglycerol lipase-beta (Homo sapiens), Q8NCG7 | AID 504411, 2011 | inhibition, % at 5.17 µM; in the data active = inhibition above about 34%
Target sequence (Q8NCG7 whole entry, looked up): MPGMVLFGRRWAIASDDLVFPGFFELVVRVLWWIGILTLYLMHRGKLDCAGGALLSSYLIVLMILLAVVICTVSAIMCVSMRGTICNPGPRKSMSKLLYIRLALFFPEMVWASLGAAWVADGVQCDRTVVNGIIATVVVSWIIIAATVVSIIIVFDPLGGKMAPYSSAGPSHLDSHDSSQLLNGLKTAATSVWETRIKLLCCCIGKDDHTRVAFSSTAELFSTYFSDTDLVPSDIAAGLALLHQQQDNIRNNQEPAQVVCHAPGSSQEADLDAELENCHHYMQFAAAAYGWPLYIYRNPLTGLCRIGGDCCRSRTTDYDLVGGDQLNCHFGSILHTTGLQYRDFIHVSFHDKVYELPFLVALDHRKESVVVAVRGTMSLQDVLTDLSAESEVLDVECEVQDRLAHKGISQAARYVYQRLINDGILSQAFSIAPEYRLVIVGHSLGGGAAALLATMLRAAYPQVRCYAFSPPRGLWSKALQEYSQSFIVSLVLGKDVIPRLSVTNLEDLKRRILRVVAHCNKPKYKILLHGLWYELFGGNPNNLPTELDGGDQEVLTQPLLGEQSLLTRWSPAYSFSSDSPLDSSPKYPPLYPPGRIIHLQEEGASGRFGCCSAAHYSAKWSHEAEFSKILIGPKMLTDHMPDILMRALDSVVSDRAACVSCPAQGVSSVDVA
rCAG RNA binder – binders of r(CAG) RNA repeats, primary screen, biochemical, fluorescence. r(CAG) RNA repeat, TO-PRO-1 dye displacement fluorescence. inhibition, % at 3 µM. hit rate 1.3% among 370,000. AID 651821, 2012;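 active = inhibition above the plate cutoff, the mean of all test compounds on that plate plus 3 SD, cut at about 35% in these data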;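 also: higher means more dye released from RNA so lower well fluorescence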
DSG3 Ab inh – inhibitors of pemphigus antibody binding to DSG3, primary screen, biochemical, bead-based, flow cytometry, scFv-GFP; hit rate 0.48% among 310,000; binding (percent of control), % at 10 µM; DSG3-coupled beads, scFv-anti-DSG3-GFP binding; stronger effect = lower value;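 active = binding more than 3 SD below its plate's average and above zero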
NadD inh – inhibitors of S. aureus NadD, primary screen, biochemical, colorimetric, uHTS; Nicotinate-nucleotide adenylyltransferase NadD (Staphylococcus aureus N315); purified NadD enzyme, colorimetric absorbance read-out; inhibition, % at 20 µM; hit rate 0.78% among 360,000; AID 602399, 2012; in the data active = inhibition above about 26%
rCAG binder conf – small molecules binding CAG repeat RNA – biochemical, fluorescence, confirmation. AID 652065, 2013. r(CAG) RNA repeat, TO-PRO-1 dye displacement fluorescence. hit rate 70% among 4,300. inhibition, % at 3 µM. shares compounds with rCAG RNA binder;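 active = inhibition above a per-plate cutoff, the mean inhibition of sample wells plus 3 SD, cut at about 35% in these data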;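 also: loss of TO-PRO-1 fluorescence as compound displaces dye from 1x1 AA loop RNA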
dCAG dye counter – displacement of TO-PRO-1 from CAG DNA duplex, counter-screen for rCAG RNA repeat binder project, biochemical, fluorescence, TO-PRO-1 dye, d(CAG) DNA oligo; shares compounds with rCAG RNA binder; d(CAG) DNA oligo TO-PRO-1 dye displacement; inhibition, % at 3 µM; hit rate 94% among 4,300; AID 652068, 2013;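 active = inhibition above its plate's cutoff, the mean test-well inhibition plus 3 SD, cut at about 4.8% in these data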;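 also: hits displace the dye from DNA and so lower well fluorescence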
DNA CAG DR – inhibitors of DNA CAG/GTC TO-PRO-1 complex, dose response, counter-screen for rCAG RNA repeat binder project, biochemical, fluorescence, TO-PRO-1 dye | DNA CAG/GTC duplex TO-PRO-1 dye displacement fluorescence | IC50, µM | shares compounds with rCAG RNA binder | hit rate 20% among 250; in the data active = IC50 below about 10 µM
Each line names hits and unclear results; the compound was inactive in the other large screens (follow-up assays come after a bar, where shown).

O=C1/C(=C/C=C/c2ccco2)SC(=S)N1NS(=O)(=O)c1ccccc1	rCAG RNA binder 89, DSG3 Ab inh 51 | rCAG binder conf 87 | dCAG dye counter 61
O=C(Cn1nnc(-c2cc(C(F)(F)F)cc(C(F)(F)F)c2)n1)NNC(=S)Nc1ccc(Cl)cc1	rCAG RNA binder 66 (no result: DSG3 Ab inh) | rCAG binder conf 53 | dCAG dye counter 21
CCc1ccc(C(C)NC(=O)c2ccc(F)cc2)cc1 (stereo unspecified)	none
Cc1cccc(N(CC(=O)NC2CCCCC2)C(=O)CCCC(=O)Nc2ccccn2)c1	none
CCOC(=O)/C(C#N)=C/c1ccc(N2CCN(C)CC2)cc1	none
COc1ccc(OCC(=O)Nc2nnc(S(=O)(=O)N3CCCCCC3)s2)cc1	rCAG RNA binder 40 | rCAG binder conf inactive | dCAG dye counter 7.5
CCN1C(=O)/C(=C\c2ccc(-c3ccc([N+](=O)[O-])cc3OC)o2)SC1=Nc1cccc(C(=O)O)c1	rCAG RNA binder 62.5 | rCAG binder conf 84.2 | dCAG dye counter 49.5
O=C(Nc1nnc(-c2cccs2)o1)c1cccc(Oc2ccccc2)c1	rCAG RNA binder 37.5 | rCAG binder conf 53.1 | dCAG dye counter 15.0
N#Cc1c(NC(=O)/C=C/c2ccco2)sc2c1CCCC2	rCAG RNA binder 38 | rCAG binder conf inactive | dCAG dye counter 14
O=C(C=C(O)c1ccc(Cl)cc1)C(=O)NNC(=O)C(O)(c1ccccc1)c1ccccc1	rCAG RNA binder 71.2 | rCAG binder conf 35.5 | dCAG dye counter 12.1
N#Cc1ccc(N2C(=O)[C@@H]3C(C(=O)C(c4ccccc4)c4ccccc4)=NN[C@@H]3C2=O)cc1	rCAG RNA binder 61.1 | rCAG binder conf inactive | dCAG dye counter 11.5
Cc1n[nH]c(C)c1S(=O)(=O)NCCc1ccccc1	none (no result: bovine MsrA act, MsrA inh, DAGLB inhibitor, DSG3 Ab inh, NadD inh)
OC[C@@H]1CN(CCNc2ccccc2)C[C@H](n2cnc3c(NCc4ccncc4)ncnc32)O1	none (no result: DAGLB inhibitor, DSG3 Ab inh)
Clc1ccc(-c2nc3ccc(Br)cn3c2Cc2ccsc2)cc1	rCAG RNA binder 43 (no result: DAGLB inhibitor, DSG3 Ab inh) | rCAG binder conf inactive | dCAG dye counter 7.8
Cc1cc(N2C(=O)C(O)=C(C(=O)c3cc4ccccc4o3)C2c2ccc(Br)cc2)no1 (stereo unspecified)	DSG3 Ab inh inconclusive
Cc1nn(CCc2nc(-c3ccco3)cs2)c2[nH]c(=O)cc(C(F)(F)F)c12	rCAG RNA binder 58 | rCAG binder conf inactive | dCAG dye counter inactive
CC1=C2C3OC(=O)C(C)C3CCC2(C)C=C(Cl)C1=O (stereo unspecified)	none
CCSc1ncc(Cl)c(C(=O)Nc2ccc(S(=O)(=O)Nc3onc(C)c3C)cc2)n1	rCAG RNA binder 54 | rCAG binder conf inactive | dCAG dye counter 6.9
Cc1cccc(C)c1NC(=O)C1(C)CSCC(=O)N1CCC(C)C (stereo unspecified)	none (no result: bovine MsrA act, DAGLB inhibitor, DSG3 Ab inh, NadD inh)
Fc1cccc(Cc2c(-c3cccc(Br)c3)nc3ccc(Cl)cn23)c1	rCAG RNA binder 46 (no result: DAGLB inhibitor, DSG3 Ab inh) | rCAG binder conf inactive | dCAG dye counter 5.9
COc1ccc(NC(=S)NNc2ccc([N+](=O)[O-])cc2S(=O)(=O)Nc2ccc(C)cc2C)cc1	rCAG RNA binder 39 | rCAG binder conf 81 | dCAG dye counter 45
COc1ccc(/C=C2\Oc3cc(OCC(=O)N4CCC[C@H]4C(=O)O)ccc3C2=O)cc1OC	none (no result: MsrA inh, rCAG RNA binder)
OCc1nc2ccccc2n1CCCc1ccccc1	none
c1ccc(C2=Nn3c(nnc3-c3cc(-c4ccccc4)n[nH]3)SC2)cc1	none
Cc1ccc(S(=O)(=O)Oc2ccc(/C=C3/C(=N)N4C(=NC3=O)SN=C4S(C)(=O)=O)cc2)cc1	none
COc1ccc2c(C(c3ccccc3O)C3CCCN3S(=O)(=O)c3ccc(C)cc3)cn(C)c2c1 (stereo unspecified)	none (no result: bovine MsrA act, MsrA inh, DAGLB inhibitor, DSG3 Ab inh, NadD inh)
COC(=O)Nc1ccc(S(=O)(=O)Nc2ccc(O)cc2)cc1	none
CCN(C(=O)C(C)N1C(=O)/C(=C/c2ccco2)SC1=S)C1CCS(=O)(=O)C1 (stereo unspecified)	none
O=C(N[C@H](C(=O)N1CCC[C@H]1C(=O)NCCc1ccccc1Cl)C1CCCCC1)c1ccccc1	none (no result: bovine MsrA act, DAGLB inhibitor, DSG3 Ab inh, NadD inh)
COc1ccc(-c2ccc3c(c2)S(=O)(=O)c2cccc(C(=O)NC4CC4)c2C3=O)cc1OC	none
O=C(NCC(c1ccco1)N1CCCCC1)c1ccc(S(=O)(=O)Nc2ccccc2Cl)cc1 (stereo unspecified)	rCAG RNA binder 43.1 | rCAG binder conf 38.8 | dCAG dye counter 8.8
Cc1cc(Br)c2nc(-c3cccc(Br)c3)c(Cc3cccc(Cl)c3)n2c1	none (no result: bovine MsrA act, DAGLB inhibitor, DSG3 Ab inh, NadD inh)
Cc1cc(C)cc(N(CC(=O)Nc2ccc(C)cc2Cl)S(=O)(=O)c2c(C)[nH]c(=O)[nH]c2=O)c1	rCAG RNA binder 40 | rCAG binder conf 54 | dCAG dye counter 17
CCN1C(=O)[C@H]2[C@H]3CN=C(SCC(=O)c4ccccc4)N3[C@@](C)(C(=O)OC)[C@H]2C1=O	none
Cc1ccc2nc(Cl)c(/C=N/NC(=O)[C@H]3C[C@@H]3c3ccccc3)cc2c1	none
Clc1cccc(Cc2c(-c3ccccc3)nc3ccc(Br)cn23)c1	rCAG RNA binder 46 (no result: DAGLB inhibitor, DSG3 Ab inh) | rCAG binder conf 38 | dCAG dye counter 9.2
O=C(O)c1ccc(COc2ccccc2/C=C2\NC(=O)N(Cc3ccccc3F)C2=O)cc1	rCAG RNA binder 42.4 | rCAG binder conf 44.9 | dCAG dye counter 13.7
COc1ccc(N2CCN(C(=O)C(Cc3ccccc3)n3cccc3)CC2)cc1 (stereo unspecified)	none
Cc1[nH]n(-c2ccccc2)c(=O)c1C(c1ccc(O)c([N+](=O)[O-])c1)c1c(C)[nH]n(-c2ccccc2)c1=O	rCAG RNA binder 46 | rCAG binder conf inactive | dCAG dye counter 7.8
CC(C)(C)OC(=O)N1CCC(Cc2cc(-c3cccc(Br)c3)no2)(C(=O)O)CC1	rCAG RNA binder 48.3 | rCAG binder conf 49.0 | dCAG dye counter 13.8 | DNA CAG DR inactive
COC(=O)CSc1nnc(-c2cc(-c3ccccc3)n[nH]2)n1N	none (no result: bovine MsrA act, MsrA inh, DAGLB inhibitor, DSG3 Ab inh, NadD inh)
CC(c1ccccc1)C(NC(=O)OCC1c2ccccc2-c2ccccc21)C(=O)O (stereo unspecified)	rCAG RNA binder 46 | rCAG binder conf 42 | dCAG dye counter 8.9

Compound activity: PubChem BioAssay, several laboratories
